LASV entry inh: inhibitors of Lassa virus binding or cell entry; hit rate 1.2% among 300,000; Lassa virus pseudotype entry inhibition, cell reporter; Potency, µM (top dose mostly 37.9 µM), for inactives: top-dose activity change, negative = inhibition, hits mostly inhibitors; calls by dose curve; tested in HEK293 cells; note: potency is the fitted concentration of half-maximal effect; nearly all actives have a fitted effect of over 50% in size
HCMV antiviral: inhibitors of human cytomegalovirus | HFF cells, HCMV-luciferase reporter, 72 h; stronger effect = lower value | activity change, negative = inhibition, % at 57.5 µM | hit rate 4.5% among 410,000; in the data active = activity change below about -60%; inconclusive = no clear call, values can overlap the other calls; inactive = above about -39%
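Cell-based, HFFs, 1000 cells/well, 16 h 37C; cpds in DMSO + HCMV-luc, MOI 1 PFU/cell; 72 h 37C; OneGlo luminescence after 5 min RT; norm. to buffer vs Salinomycin 10uM.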
FMDV inh: blocks foot and mouth disease virus. FMDV antiviral cell-based qHTS. Potency, µM (titrated, usually from 57.9 µM), for the others: at the top dose activity change, negative = inhibition, hits mostly inhibitors. hit rate 1.2% among 410,000. AID 1159524; calls by dose curve; tested in HEK293T cells; note: read-out not given here; potency is the fitted concentration of half-maximal effect; nearly all actives have a fitted effect of over 45% in size
HCV inhibitor: HCV inhibition; Huh7.5.1 HCVcc-Cre infection, luciferase reporter, 44 h; Potency, µM (series often up to 41.8 µM), for the others: top-dose activity change, negative = inhibition, actives largely listed as inhibitors; hit rate 3.4% among 340,000; active = well fitted inhibition curve with a large enough effect; inconclusive = small, poorly fitted or top-dose-only effect, or another doubt; inactive = no such curve, though single readings can be large or run the other way; note: potency is the fitted concentration of half-maximal effect
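Infectious HCVcc-Cre (~0.5 moi) was added to cells just after compound, with cells seeded 4 h earlier at 1,000 per well. Luciferase activity after 44 h culture reported infection; substrate was incubated 15 min at room temperature before reading.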
MARV entry inh: blocks Marburg virus binding to or entry into cells. Marburg virus pseudotyped entry inhibition, cell reporter. Potency, µM (titrated, usually from 37.8 µM), without a hit: top-dose activity change, negative = inhibition, hits mostly inhibitors. hit rate 1.8% among 300,000. AID 540276; calls by dose curve; tested in HEK293 cells; note: potency is the fitted concentration of half-maximal effect
Starred values were filed as active, the others as inactive; ? = inconclusive; . = not tested or not shown; [ ] = remark or other dose. This is a sample that favours compounds with a hit; in the whole collection about 7.9% have one here. % is set by controls: 0 for no effect and ±100 for the full control effect.

SMILES	LASV entry inh	HCMV antiviral	FMDV inh	HCV inhibitor	MARV entry inh
CC(C)c1ccc(N=C2N=C(N)c3ccccc32)cc1	?	0.0	-25.0%	?	?
Oc1ccc(Br)cc1-c1ccnn1-c1ccccc1	-9.3%	7.8	?	?	8.91µM*
O=C1NC[C@H](Cc2ccccc2)N(CC2CCN(CC3CCCC3)CC2)C1=O	.	-11.7	-5.0%	-61.8%	.
CCCCCCc1cc2cc(S(=O)(=O)c3ccc(F)c(Cl)c3)c(=O)oc2cc1O	?	-102.2*	0.0%	?	?
COc1ccccc1NS(=O)(=O)c1ccc(N2CCOCC2)c(NC(=O)c2ccco2)c1	.	-24.6	40.3%	11.2µM*	-17.7%[46.1 µM]
COc1ccccc1NS(=O)(=O)c1ccc(-c2cc(C)no2)s1	.	-39.8	-3.3%	-5.6%	.
CCNC(=S)Nc1cc(OCC)c(NC(=O)c2ccco2)cc1OCC	?	62.6	6.0%	-3.9%	-3.2%
Nc1ccc2oc(-c3ccc4nc[nH]c4c3)nc2c1	16.4µM*	86.3	-19.0%	?	?
CC(C)n1nnnc1C1c2ccccc2C(=O)N1CCc1c[nH]c2ccccc12 (stereo unspecified)	.	3.2	47.8%	.	.
CCOC(=O)/C=C/C(=O)Nc1cc(S(=O)(=O)Nc2ccc(OC)cc2)ccc1N1CCOCC1	?	-29.1	31.6µM*	?	?
CCN(c1cccc(C)c1)S(=O)(=O)c1ccc2c(c1)CCN2C(C)=O	?	?	?	11.2µM*	?
C=CCN1c2ccccc2[C@]23CCC(=O)N(Cc4cc(OC)c(OC)c(OC)c4)C2=NC(C(=O)OC)=C(C(=O)OC)[C@H]13	.	.	.	.	-6.7%[14.2 µM]
COc1ccc(Nc2nccc3c2cc(-c2cccc(C(F)(F)F)c2)n3C)c(OC)c1	.	14.8	.	.	.
NC(Cc1cc(O)c(O)cc1O)C(=O)O (stereo unspecified)	?	.	.	2.8%	3.97µM*
O=C(CSCc1cccc(CSCC(=O)Nc2ccc3ccccc3c2)n1)Nc1ccc2ccccc2c1	-24.9%	-82.2*	-27.3%	10µM*	?
CC(C)C(=O)c1cn(Cc2ccccc2C#N)c2ccccc12	-23.1%	4.0	-26.3%	?	?
COCc1ccc(C(=O)N2CCOc3c(cc(-c4cc(C)c5cccc(OC)c5n4)cc3OC)C2)o1	.	.	-4.6%	.	.
COc1ccc(C(=O)COC(=O)c2ccc3c(c2)NC(=O)CS3)c(OC)c1	-2.8%	-23.6	?	?	?
CCOC(=O)C1=NN(c2ccccc2)C(=O)/C1=C\c1ccc(N(C)C)cc1	-0.8%	-10.7	17.8µM*	10.7%	-2.7%
Cc1ccc(C#N)c(SCc2ccccc2F)n1	18.2%	?	7.8%	3.8%	0.1%[46.1 µM]
COc1ccc(NS(=O)(=O)c2ccc(N3CCOCC3)c(NC(=O)c3cccc(F)c3)c2)cc1	?	-77.9*	48.1%	-44.6%	?
Cc1ncc2c(c1CNC(=O)CN1CCCCC1)CCN(C(=O)c1ccc(F)cc1Cl)C2	.	.	4.9%	.	.
O=c1c2ccccc2nc(/C=C/c2cccc(Br)c2)n1CCCO	?	-92.1*	-27.4%	?	?
Cc1ccccc1NC(=O)Cn1c(=O)n(Cc2ccc3c(c2)OCO3)c(=O)c2ccccc21	-11.3%[46.1 µM]	-61.4*	-14.7%	.	-19.3%[46.1 µM]
CN(C)C(=O)CSc1cnc2ccccc2n1	-3.6%[46.1 µM]	34.0	5.1%	4.9%	-1.1%[46.1 µM]
SMILES	LASV entry inh	HCMV antiviral	FMDV inh	HCV inhibitor	MARV entry inh
CCCCc1ccc(NC(=O)CSC2=C(C#N)C(c3ccco3)C3=C(CCCC3=O)N2)cc1 (stereo unspecified)	?	-32.0	?	?	?
COc1cccc(C(c2cccc(OC)c2)c2ccccc2C(=O)O)c1	3.1%	18.8	-25.4%	10.3%	8.8%
CC(C)N1CC(O)=C(c2nc3ccccc3c(=O)[nH]2)C1=N	8.7%	-10.3	16.4%	6.4%	-3.1%
COc1ccc(C2(c3ccc(OC)cc3)NC(=O)N(CC(=O)NC3(C#N)CCCC3)C2=O)cc1	-8.5%	-16.4	-24.9%	-12.1%	-0.1%
COc1ccccc1N1CCN(C(CNC(=O)C(=O)NCCc2ccccc2)c2cccnc2)CC1 (stereo unspecified)	-27.9%[46.1 µM]	-39.7	25.1µM*	.	.
Cc1ccc(C(=O)CSC2=C(C#N)C(c3ccco3)C3=C(CCCC3=O)N2)cc1 (stereo unspecified)	?	-26.1	0.0%	25.1µM*	?
COc1ccc(C(C)=O)cc1COC(=O)c1cnc(Cl)c(Cl)c1	.	71.4	?	11.2µM*	-0.8%[46.1 µM]
Cc1nc2ccc(-c3nc4cc(N)ccc4o3)cc2[nH]1	?	45.8	0.0%	10µM*	?
CC1(C)SC(=S)N(NC(=O)Nc2cccc3ccccc23)C1N(O)C(=O)Nc1ccccc1 (stereo unspecified)	-27.3%	-74.7*	0.0%	?	?
CCC(C)Sc1cc(C(F)(F)F)c(C(=O)Nc2ccc(Cl)cc2)cn1 (stereo unspecified)	?	-32.9	?	22.4µM*	?
CCOC(=O)c1c(C)[nH]c(C)c1C(=O)COC(=O)[C@@H](NC(=O)c1ccco1)C(C)C	25.8%	-9.0	-9.1%	19.8%	7.3%
Fc1ccc(C2c3[nH]c4ccccc4c3CCN2Cc2cccn2-c2ncccn2)cc1 (stereo unspecified)	?	-90.9*	-1.2%	?	?
Cc1ccc(CNC(=O)C2CCC(CNc3nc(=S)[nH]c4ccccc34)CC2)cc1 (stereo unspecified)	-13.5%	-17.2	-24.4%	?	3.55µM*
COc1cccc(CNC(=O)C2CCN(c3nc4ccc(Cl)cc4[nH]3)CC2)c1	-0.9%[46.1 µM]	0.0	-26.7%	.	.
COc1ccccc1Nc1nc(-c2cccs2)cs1	?	162.7	55.4%	?	?
Cc1ccccc1C(=O)Nc1cccc(OCc2cc(=O)n3c4c(sc3n2)CCCC4)c1	13.0%[46.1 µM]	-2.4	-12.6%	.	-6.1%[46.1 µM]
CN1CCN(C(=O)CN2C(=O)NC(C)(c3ccc4ccccc4c3)C2=O)CC1 (stereo unspecified)	1.5%	?	-14.0%	-16.3%	-2.3%
COc1cc(S(=O)(=O)NCC2(N3CCCCC3)CCCCC2)ccc1NC(C)=O	-0.6%	-97.9*	-11.5%	25.8%	?
CCn1cc2c(n1)-c1c(oc(C(=O)Nc3cccc(C(F)(F)F)c3)c1C)CC2	4.8%[46.1 µM]	-35.6	5.8%	.	.
CC(=O)Nc1sc(C)c(C)c1C(=O)OCC(=O)N(CC(C)C)c1c(N)n(Cc2ccccc2)c(=O)[nH]c1=O	4.6%	-30.9	-10.4%	5.01µM*	9.8%[46.1 µM]
COc1ccc(-n2c(SCCNCCO)nc3sc4c(c3c2=O)CCCC4)cc1	?	-9.1	-6.9%	2.82µM*	?
COCCn1cnc2c(c1=O)c1nc3ccccc3nc1n2/N=C/c1cccc(OC)c1	?	-30.2	28.2µM*	3.5%	?
Cc1cc(N)c2ccccc2[n+]1CCCCCCCCCC[n+]1c(C)cc(N)c2ccccc21	?	.	?	.	10µM*
C=CCn1cnc2c(c1=O)c1nc3ccccc3nc1n2/N=C/c1ccccn1	-9.6%[14.3 µM]	-27.8	-19.6%	.	?
CCC[C@H]1[C@H](NCc2cccs2)CC[C@@]23CCCN2C(=O)CCC[C@@H]13	.	6.1	.	.	.
Cc1ccc(C2(c3ccccc3)NC(=O)N(CC(=O)NC3(C#N)CCCC3)C2=O)cc1C (stereo unspecified)	.	-91.5*	-19.3%	-9.7%	.
COc1ccc2c3c(n(C)c2c1)[C@@H](CO)N(S(=O)(=O)c1ccccc1)CC31CCN(C)CC1	.	80.9	.	.	.

Compound activity as filed in PubChem BioAssay.
